Eight compounds from PubChem BioAssay (EPA / NIEHS) can be followed below.

Experiment [1] concerns the target Myc proto-oncogene protein (Homo sapiens) (UniProt P01106). As to the kind of experiment: ATG_Myc_CIS: Attagene CIS-FACTORIAL HepG2 Assay for human Myelocytomatosis (Myc) Proto-Oncogene Transcription Factor (AID 2282990). The conditions noted are these: HepG2, Attagene cis-reporter transcription factor activity; actives raise or lower the signal. The gist of the method:
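Fluorescence intensity of reporter-specific cDNA fragments, separated by capillary electrophoresis, gives the signal. Transfected HepG2 cells carrying cis-promoter reporter constructs are incubated with compound for 24 h; DMSO serves as baseline.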

Experiment [2] can be described thus: ATG_NF_kB_CIS: Attagene CIS-FACTORIAL HepG2 Assay for human Nuclear Factor Kappa B (NF-kB) (AID 2282991). The conditions noted are these: HepG2 Attagene cis-factorial NF-kB reporter mRNA; actives raise or lower the signal. The gist of the method:
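HepG2 cells transiently transfected with multiplexed cis-element reporter units measuring endogenous transcription factor activity; reporter mRNA read 24 h after dosing by RT-PCR, fluorescent labelling, HpaI digestion and capillary electrophoresis. Bidirectional fit against DMSO baseline.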

Experiment [3] can be described thus: ATG_NRF2_ARE_CIS: Attagene CIS-FACTORIAL HepG2 Assay for human Nuclear Factor Erythroid 2 Related Factor 2 (NFR2) response to Antioxidant Response Elements (ARE) (AID 2282992).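 As to AC50: reporter mRNA level measured by RT-PCR and capillary electrophoresis fluorescence.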 The note with it: HepG2 Attagene ARE/NRF2 reporter, transcription factor activity; actives raise or lower the signal. In a few lines: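 Endogenous transcription factor activity in human liver HepG2 cells is tracked via a cis-element-driven reporter within a multiplexed set. mRNA induction is read by RT-PCR and capillary electrophoresis after 24 h, with DMSO as baseline.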

Experiment [4] can be described thus: ATG_Oct_MLP_CIS: Attagene CIS-FACTORIAL HepG2 Assay for human Octamer-Binding Transcription Factor (Oct) (AID 2282993). The note with it: HepG2 Attagene cis-factorial Oct reporter, mRNA; actives raise or lower the signal. The gist of the method: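 Using HepG2 cells bearing transfected cis-reporter constructs, mRNA induction was read after 24 h by fluorescent RT-PCR and capillary electrophoresis, with DMSO defining baseline for gain- or loss-of-signal fits.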

Experiment [5] has as its target Cellular tumor antigen p53 (Homo sapiens) (UniProt P04637). As to the kind of experiment: ATG_p53_CIS: Attagene CIS-FACTORIAL HepG2 Assay for human p53 Transcription Factor (AID 2282994). The conditions noted are these: HepG2 p53 cis-element reporter, Attagene mRNA; actives raise or lower the signal. In a few lines:
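Steps: transfect HepG2 with multiplexed cis reporter constructs; dose chemicals 24 h; extract RNA, reverse-transcribe, PCR-amplify reporter sequences; FAM-label, HpaI-digest, resolve fragments by CE. Activity fitted both directions relative to DMSO.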

Experiment [6] is described as follows: BSK_3C_TissueFactor: BioMAP Diversity Plus: 3C Assay for Tissue Factor Biomarker Activity (AID 2282997). The conditions noted are these: BioMAP 3C HUVEC, tissue factor biomarker readout; actives raise or lower the signal. The gist of the method:
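In this endothelial system, HUVEC are treated for 24 h and Tissue Factor is assessed by ELISA, normalised to DMSO.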

Experiment [7] can be described thus: BSK_3C_uPAR: BioMAP Diversity Plus: 3C Assay for Urokinase-type plasminogen activator receptor (uPAR) Biomarker Activity (AID 2282998). The conditions noted are these: BioMAP 3C HUVEC, uPAR biomarker ELISA; actives raise or lower the signal. The gist of the method: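 In this endothelial cell-based assay, human umbilical vein primary cells were treated with chemicals and harvested at 24 h. uPAR was quantified using ELISA, with gains or losses fitted relative to DMSO controls.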
(In general: An ELISA detects its analyte on a solid surface through an enzyme-linked reagent.)

Experiment [8] in a line: BSK_3C_VCAM1: BioMAP Diversity Plus: 3C Assay for Vascular cell adhesion molecule 1 (VCAM1) Biomarker Activity (AID 2282999). The note with it: BioMAP 3C HUVEC, VCAM1 ELISA, cytokine-stimulated; actives raise or lower the signal. The gist of the method: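 HUVEC primary cells, 24 h compound exposure; VCAM-1 by ELISA; gain/loss of signal fitted bidirectionally vs DMSO baseline.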

A short description of experiment [9]: BSK_4H_Eotaxin3: BioMAP Diversity Plus: 4H Assay for Eotaxin 3 Biomarker Activity (AID 2283000).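 As to outcome: CCL26 protein level quantified by ELISA in parallel with SRB cytotoxicity check.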 The note with it: primary human endothelial cells (HUVEC); actives raise or lower the signal. In a few lines: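 ELISA quantitation of CCL26 (Eotaxin-3) protein from chemically dosed human vascular endothelial cells at 24 h; increases and decreases both scored relative to DMSO-treated baseline.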

The target of experiment [10] is human Peroxisome Proliferator-activated Receptor alpha (PPARa), PPARA (gene 5465) (UniProt Q07869). As to the kind of experiment: ATG_PPARa_TRANS: Attagene TRANS-FACTORIAL HepG2 Assay for human Peroxisome Proliferator-activated Receptor alpha (PPARa) (AID 2283001; active = hit-call score of the fitted dose curve at least 0.9, where 1 is the maximum;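 as to AC50: potency for gain of reporter signal over DMSO so agonist or activator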). The gist of the method: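 Transient HepG2 transfection, GAL4-UAS reporters, NR-Gal4 chimeras; 24 h compound exposure. Readout: reporter transcripts by RT-PCR, 6-FAM primer extension, HpaI digest, capillary electrophoresis. Positive direction vs DMSO baseline.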
Sequence of human Peroxisome Proliferator-activated Receptor alpha (PPARa), PPARA (gene 5465) (Q07869 whole entry, looked up, the tested form may be a part): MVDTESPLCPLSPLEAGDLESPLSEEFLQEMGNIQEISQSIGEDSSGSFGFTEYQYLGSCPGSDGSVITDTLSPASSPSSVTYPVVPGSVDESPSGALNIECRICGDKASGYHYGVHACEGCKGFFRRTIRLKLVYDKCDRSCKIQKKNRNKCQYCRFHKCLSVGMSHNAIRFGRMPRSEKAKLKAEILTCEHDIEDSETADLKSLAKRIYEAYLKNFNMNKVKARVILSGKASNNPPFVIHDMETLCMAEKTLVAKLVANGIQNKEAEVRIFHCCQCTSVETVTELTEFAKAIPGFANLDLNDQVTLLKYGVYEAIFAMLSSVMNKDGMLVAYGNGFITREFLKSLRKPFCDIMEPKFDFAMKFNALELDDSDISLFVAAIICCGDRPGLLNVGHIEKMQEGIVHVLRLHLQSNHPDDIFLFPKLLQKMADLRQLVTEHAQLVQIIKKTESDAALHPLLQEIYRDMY

Experiment [11] concerns the target human Peroxisome Proliferator-activated Receptor delta (PPARd), PPARD (gene 5467) (UniProt Q03181). As to the kind of experiment: ATG_PPARd_TRANS: Attagene TRANS-FACTORIAL HepG2 Assay for human Peroxisome Proliferator-activated Receptor delta (PPARd) (AID 2283002; active = hit-call score of the fitted dose curve at least 0.9, where 1 is the maximum). In a few lines:
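Fluorescence from capillary electrophoresis of labelled RT-PCR reporter fragments gives the signal; DMSO sets baseline. Cells: HepG2 transiently carrying GAL4-UAS reporter units plus chimeric nuclear receptor-Gal4 proteins, exposed to chemicals for 24 h.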

Read-out in experiment [12]: Intercellular Adhesion Molecule 1 (ICAM1), ICAM1 (gene 3383)
As to the kind of experiment: BSK_3C_ICAM1: BioMAP Diversity Plus: 3C Assay for Intercellular Adhesion Molecule 1 (ICAM1) Biomarker Activity (AID 2283003). The note with it: primary human endothelial cells (HUVEC); actives raise or lower the signal. The gist of the method: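 ELISA read-out of ICAM-1; HUVEC (primary human), 3C system, 24 h post-dosing; bidirectional fit vs DMSO baseline.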

Experiment [13] is described as follows: BSK_3C_Proliferation: Cell Proliferation Assessment in the BioMAP Diversity Plus: 3C Assay (AID 2283006).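 As to AC50: potency may reflect either rise or fall in cell number versus DMSO.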 The conditions noted are these: primary human endothelial cells (HUVEC). The gist of the method: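 HUVEC, sub-confluent; 48 h chemical exposure; 10% TCA fix, 0.1% SRB stain, A560 total protein. Gain or loss of signal fitted both directions vs DMSO control.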

The target in experiment [14] is Peroxisome proliferator-activated receptor gamma (Homo sapiens) (UniProt P37231). The experiment can be described thus: ATG_PPARg_TRANS: Attagene TRANS-FACTORIAL HepG2 Assay for human Peroxisome Proliferator-activated Receptor-gamma (PPARg) (AID 2283007; active = hit-call score of the fitted dose curve at least 0.9, where 1 is the maximum). The gist of the method: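 HepG2 cells transiently transfected with multiplexed GAL4-UAS reporter units and exogenous chimeric NR-Gal4 proteins; reporter mRNA quantified after 24 h compound exposure by RT-PCR, fluorescent labelling, HpaI digestion and capillary electrophoresis; gain-of-signal fitted versus DMSO baseline.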
Sequence of Peroxisome proliferator-activated receptor gamma (Homo sapiens) (P37231 whole entry, looked up, the tested form may be a part): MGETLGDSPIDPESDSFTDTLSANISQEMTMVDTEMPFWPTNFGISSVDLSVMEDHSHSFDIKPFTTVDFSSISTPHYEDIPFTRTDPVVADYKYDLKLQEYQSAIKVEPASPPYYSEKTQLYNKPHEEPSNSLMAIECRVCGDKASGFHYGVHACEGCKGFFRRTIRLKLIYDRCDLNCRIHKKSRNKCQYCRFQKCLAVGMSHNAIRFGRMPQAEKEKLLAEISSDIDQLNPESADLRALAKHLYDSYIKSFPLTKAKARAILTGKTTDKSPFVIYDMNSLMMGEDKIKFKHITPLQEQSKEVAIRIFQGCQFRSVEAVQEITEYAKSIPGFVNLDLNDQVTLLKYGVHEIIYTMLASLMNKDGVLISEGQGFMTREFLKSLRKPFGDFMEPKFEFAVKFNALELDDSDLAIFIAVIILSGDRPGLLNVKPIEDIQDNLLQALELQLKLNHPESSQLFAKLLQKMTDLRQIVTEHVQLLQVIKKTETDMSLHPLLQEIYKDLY

In experiment [15] the target is Nuclear receptor subfamily 1 group I member 2 (Homo sapiens) (UniProt O75469). The experiment can be described thus: ATG_PXR_TRANS: Attagene TRANS-FACTORIAL HepG2 Assay for human Pregnane X Receptor (PXR) (AID 2283008; active = hit-call score of the fitted dose curve at least 0.9, where 1 is the maximum). In a few lines:
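HepG2 transfected (FuGene 6) with GAL4-UAS reporter units + PXR-Gal4 chimera; dosed 24 h. Total RNA → oligo(dT) RT → PCR → 6-FAM primer extension → HpaI cut → CE. Gain-of-signal vs DMSO.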

Experiment [16] has as its target human RAR-related Orphan Receptor beta (RORb), RORB (gene 6096) (UniProt Q92753). As to the kind of experiment: ATG_RORb_TRANS: Attagene TRANS-FACTORIAL HepG2 Assay for human RAR-related Orphan Receptor beta (RORb) (AID 2283010; active = hit-call score of the fitted dose curve at least 0.9, where 1 is the maximum). In a few lines: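 HepG2, transient MRTU transfection (GAL4-UAS reporters, exogenous NR-Gal4 chimeras); 24 h compound exposure; total RNA → RT-PCR → 6-FAM primer extension → HpaI digest → CE fluorescence. Positive direction vs DMSO baseline.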

The target in experiment [17] is human Retinoic Acid Receptor gamma (RARg), RARG (gene 5916) (UniProt P13631). The experiment can be described thus: ATG_RARg_TRANS: Attagene TRANS-FACTORIAL HepG2 Assay for human Retinoic Acid Receptor gamma (RARg) (AID 2283009; active = hit-call score of the fitted dose curve at least 0.9, where 1 is the maximum). In a few lines: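 Readout: reporter transcript levels via RT-PCR, 6-FAM primer-extension labelling, HpaI digestion and capillary electrophoresis. Cells: HepG2 carrying transfected RARg-GAL4 chimera plus UAS reporter set. Dosing 24 h; DMSO negative control.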
Sequence of human Retinoic Acid Receptor gamma (RARg), RARG (gene 5916) (P13631 whole entry, looked up, the tested form may be a part): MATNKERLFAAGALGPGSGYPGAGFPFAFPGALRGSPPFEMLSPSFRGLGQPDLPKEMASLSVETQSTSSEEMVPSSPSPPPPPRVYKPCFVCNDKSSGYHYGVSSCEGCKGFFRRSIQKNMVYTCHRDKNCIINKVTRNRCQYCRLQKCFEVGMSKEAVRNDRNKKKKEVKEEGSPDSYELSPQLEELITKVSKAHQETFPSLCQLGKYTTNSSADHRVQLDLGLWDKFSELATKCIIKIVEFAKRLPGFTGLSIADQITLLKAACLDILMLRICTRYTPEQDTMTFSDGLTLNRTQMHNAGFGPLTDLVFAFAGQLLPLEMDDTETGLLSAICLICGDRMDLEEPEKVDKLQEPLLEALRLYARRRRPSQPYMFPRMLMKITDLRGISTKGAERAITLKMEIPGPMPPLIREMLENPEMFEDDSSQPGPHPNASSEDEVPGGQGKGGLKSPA

Experiment [18] concerns the target human Retinoic Acid Receptor beta (RARb), RARB (gene 5915) (UniProt P10826). As to the kind of experiment: ATG_RARb_TRANS: Attagene TRANS-FACTORIAL HepG2 Assay for human Retinoic Acid Receptor beta (AID 2283004; active = hit-call score of the fitted dose curve at least 0.9, where 1 is the maximum). The gist of the method:
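Fluorescent capillary-electrophoresis detection of GAL4-UAS reporter mRNA defines the endpoint, with induction over DMSO-treated wells scored as activity. Transiently transfected human hepatoma HepG2 cells expressing exogenous NR–Gal4 proteins are exposed to test chemicals for 24 h.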

Results filed as inconclusive are left out. Some structures have more than one record in an assay (separate samples or runs), and their calls can disagree. Active and inactive are the calls of the source. The calls were made as follows, unless noted: active = hit-call score of the fitted dose curve at least 0.9, where 1 is the maximum; inactive = score below 0.9.

Sequence of Cellular tumor antigen p53 (Homo sapiens) (P04637 whole entry, looked up, the tested form may be a part): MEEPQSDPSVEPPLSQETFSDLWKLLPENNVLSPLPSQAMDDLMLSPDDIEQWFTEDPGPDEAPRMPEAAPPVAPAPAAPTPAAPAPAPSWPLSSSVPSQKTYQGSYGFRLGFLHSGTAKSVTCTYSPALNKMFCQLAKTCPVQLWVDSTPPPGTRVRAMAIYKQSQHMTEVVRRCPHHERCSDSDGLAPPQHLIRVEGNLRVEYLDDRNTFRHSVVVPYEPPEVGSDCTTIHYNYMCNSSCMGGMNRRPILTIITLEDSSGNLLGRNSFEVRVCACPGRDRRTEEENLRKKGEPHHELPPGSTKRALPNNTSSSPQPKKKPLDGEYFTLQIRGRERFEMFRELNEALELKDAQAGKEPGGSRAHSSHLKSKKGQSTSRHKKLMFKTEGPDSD
Sequence of Nuclear receptor subfamily 1 group I member 2 (Homo sapiens) (O75469 whole entry, looked up, the tested form may be a part): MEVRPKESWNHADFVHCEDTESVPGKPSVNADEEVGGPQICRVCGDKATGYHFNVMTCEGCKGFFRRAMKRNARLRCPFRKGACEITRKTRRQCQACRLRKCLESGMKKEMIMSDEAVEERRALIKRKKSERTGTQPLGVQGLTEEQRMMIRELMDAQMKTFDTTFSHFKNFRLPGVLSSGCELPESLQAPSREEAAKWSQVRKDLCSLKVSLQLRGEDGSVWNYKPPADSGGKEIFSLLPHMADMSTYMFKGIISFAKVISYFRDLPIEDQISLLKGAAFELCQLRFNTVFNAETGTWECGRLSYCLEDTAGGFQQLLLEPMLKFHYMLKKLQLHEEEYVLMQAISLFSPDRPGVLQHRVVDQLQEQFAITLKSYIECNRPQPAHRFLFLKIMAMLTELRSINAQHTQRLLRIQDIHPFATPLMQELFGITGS
Sequence of Myc proto-oncogene protein (Homo sapiens) (P01106 whole entry, looked up, the tested form may be a part): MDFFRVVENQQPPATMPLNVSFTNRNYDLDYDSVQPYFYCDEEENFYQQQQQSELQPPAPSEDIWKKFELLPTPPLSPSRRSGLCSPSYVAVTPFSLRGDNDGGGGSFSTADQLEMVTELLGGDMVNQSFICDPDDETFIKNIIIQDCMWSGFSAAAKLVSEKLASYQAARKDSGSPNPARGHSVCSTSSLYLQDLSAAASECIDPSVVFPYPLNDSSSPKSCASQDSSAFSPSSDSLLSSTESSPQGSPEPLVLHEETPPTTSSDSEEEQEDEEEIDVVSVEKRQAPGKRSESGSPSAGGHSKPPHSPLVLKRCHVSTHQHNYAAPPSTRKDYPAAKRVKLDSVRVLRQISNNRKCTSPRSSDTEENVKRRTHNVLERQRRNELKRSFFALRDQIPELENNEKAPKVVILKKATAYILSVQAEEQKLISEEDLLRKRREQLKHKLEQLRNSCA
Sequence of human Peroxisome Proliferator-activated Receptor delta (PPARd), PPARD (gene 5467) (Q03181 whole entry, looked up, the tested form may be a part): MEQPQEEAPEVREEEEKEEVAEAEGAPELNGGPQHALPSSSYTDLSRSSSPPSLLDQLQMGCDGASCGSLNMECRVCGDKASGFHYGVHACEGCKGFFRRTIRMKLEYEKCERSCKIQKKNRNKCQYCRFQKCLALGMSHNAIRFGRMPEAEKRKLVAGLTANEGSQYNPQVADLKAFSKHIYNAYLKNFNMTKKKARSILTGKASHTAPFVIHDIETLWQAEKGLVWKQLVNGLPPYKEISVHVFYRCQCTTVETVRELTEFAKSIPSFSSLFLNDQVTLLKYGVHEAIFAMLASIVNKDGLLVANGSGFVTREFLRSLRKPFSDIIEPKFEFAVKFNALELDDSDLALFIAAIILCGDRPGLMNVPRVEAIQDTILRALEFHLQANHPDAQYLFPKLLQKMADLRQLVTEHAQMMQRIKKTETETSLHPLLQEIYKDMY
Sequence of human RAR-related Orphan Receptor beta (RORb), RORB (gene 6096) (Q92753 whole entry, looked up, the tested form may be a part): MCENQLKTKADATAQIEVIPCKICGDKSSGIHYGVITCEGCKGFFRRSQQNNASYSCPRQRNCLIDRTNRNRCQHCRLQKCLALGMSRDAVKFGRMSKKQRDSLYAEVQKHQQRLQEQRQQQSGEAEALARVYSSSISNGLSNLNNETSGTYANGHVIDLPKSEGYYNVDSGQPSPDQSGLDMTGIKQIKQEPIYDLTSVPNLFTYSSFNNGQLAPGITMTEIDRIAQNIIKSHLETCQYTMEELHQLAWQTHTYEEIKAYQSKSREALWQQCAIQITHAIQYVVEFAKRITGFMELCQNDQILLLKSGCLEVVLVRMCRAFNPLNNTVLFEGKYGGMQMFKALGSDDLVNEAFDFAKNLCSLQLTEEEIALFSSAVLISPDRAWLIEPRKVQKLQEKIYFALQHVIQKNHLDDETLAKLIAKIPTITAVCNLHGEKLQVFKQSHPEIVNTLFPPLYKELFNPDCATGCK
Sequence of human Retinoic Acid Receptor beta (RARb), RARB (gene 5915) (P10826 whole entry, looked up, the tested form may be a part): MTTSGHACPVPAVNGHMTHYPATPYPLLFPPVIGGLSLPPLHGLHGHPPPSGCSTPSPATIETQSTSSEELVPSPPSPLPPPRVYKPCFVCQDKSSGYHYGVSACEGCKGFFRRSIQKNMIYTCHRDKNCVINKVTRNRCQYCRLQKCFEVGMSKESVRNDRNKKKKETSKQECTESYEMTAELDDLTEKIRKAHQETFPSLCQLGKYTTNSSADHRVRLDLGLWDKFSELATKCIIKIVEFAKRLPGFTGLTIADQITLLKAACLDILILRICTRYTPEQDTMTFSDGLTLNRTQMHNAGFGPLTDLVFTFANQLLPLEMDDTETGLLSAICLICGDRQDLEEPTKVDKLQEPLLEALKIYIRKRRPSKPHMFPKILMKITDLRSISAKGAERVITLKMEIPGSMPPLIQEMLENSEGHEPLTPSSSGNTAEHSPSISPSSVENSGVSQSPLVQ

On to `c1ccc2cc(Nc3ccc(Nc4ccc5ccccc5c4)cc3)ccc2c1`, for which the call in experiment [1], in experiment [2], in [3], in experiment [4], in [5] and in experiment [7] was inactive. In addition, the result in experiment [8], in [9], in experiment [10], in experiment [11], in experiment [12] and in experiment [13] was inactive. Moreover, the compound was called inactive in experiment [14], in experiment [15] and in experiment [16]. For the same compound, the AC50 (commonly the concentration giving half of the maximal activity seen) in [6] is 13.9 µM (active).

`CCOC(=O)[C@@H](C)Oc1ccc(Oc2nc3ccc(Cl)cc3o2)cc1`: the compound was classed as inactive in experiment [1], in [2], in experiment [4], in experiment [5], in experiment [10] and in [11]. The AC50 is 39.9 µM (active) in experiment [3] and 39.2 µM (active) in [14].

`O=CN1CCOCC1`: the outcome in experiment [1], in experiment [2], in experiment [3], in [4], in [5] and in experiment [6] was inactive. For the same compound, the result in experiment [7], in [8], in experiment [9], in experiment [10], in experiment [11] and in experiment [12] was inactive. In addition, the result in experiment [13], in experiment [14] and in experiment [16] was inactive.

For `CSCCC=O`, the compound was classed as inactive in experiment [1], in [2], in [3], in experiment [4], in experiment [5] and in experiment [6]. Moreover, the result in experiment [7], in [8], in experiment [9], in experiment [12], in experiment [13] and in experiment [16] was inactive. Moreover, in experiment [15], the AC50 was 10.6 µM (active).

Take `CCCCCC(C=O)=Cc1ccccc1`: the call in [1], in experiment [2], in experiment [4], in experiment [11], in [15] and in [17] was inactive. The AC50 in experiment [3] is 100 µM (active); in experiment [5], 164 µM (active); in experiment [6], 31.7 µM (active); in experiment [7], 31.5 µM (active); in experiment [8] it was 33.1 µM (active); in experiment [9], 31 µM (active). Also, the AC50 in experiment [10] was 27.5 µM (active); in experiment [12], 30.9 µM (active); in [13], 30.8 µM (active); in experiment [14], 27.6 µM (active).

For `CCC(C)S` (configuration not stated), the outcome in experiment [1], in experiment [2], in [3], in experiment [4], in experiment [5] and in experiment [10] was inactive. The call in experiment [11] and in [15] was inactive.

Regarding `CC(CN=Cc1ccccc1O)N=Cc1ccccc1O` (configuration not stated), the compound was classed as inactive in experiment [1], in experiment [4], in [5], in [6], in experiment [7] and in experiment [8]. In addition, the result in experiment [9], in experiment [10], in experiment [12], in [18] and in experiment [13] was inactive. In addition, the AC50 in experiment [2] is 63.6 µM (active); in [3], 69.5 µM (active); in experiment [13], 3.97 µM (active); in experiment [14], 72.2 µM (active).

In the case of `O=C1OC[C@H](Cc2cccc(O)c2)[C@H]1Cc1cccc(O)c1`, the result in [1], in experiment [2], in experiment [3], in [4], in [5] and in experiment [6] was inactive. Further, the outcome in experiment [7], in experiment [8], in experiment [9], in [11], in experiment [12] and in experiment [13] was inactive. The compound was classed as inactive in [14], in experiment [17] and in [16]. The AC50 in [15] was 7.35 µM (active).
